A selection: hits, their analogues and other compounds. The true share with any hit is near 5.1%.
ANO1 block = mouse TMEM16A channel inhibition, primary screen; actives 1.2% (n = 310,000); HEK293 TMEM16A/YFP iodide influx fluorescence, ionomycin; AID 588511; normalized B-score (activity score, 25-100; higher = stronger inhibition) at 10 µM;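 active = ratio plate-corrected score three or more library SD toward inhibition, starting fluorescence score within five deviations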;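 also: score derived from kinetic fluorescence span divided by baseline fluorescence per well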
Target sequence (Q8BHY3 whole entry, looked up): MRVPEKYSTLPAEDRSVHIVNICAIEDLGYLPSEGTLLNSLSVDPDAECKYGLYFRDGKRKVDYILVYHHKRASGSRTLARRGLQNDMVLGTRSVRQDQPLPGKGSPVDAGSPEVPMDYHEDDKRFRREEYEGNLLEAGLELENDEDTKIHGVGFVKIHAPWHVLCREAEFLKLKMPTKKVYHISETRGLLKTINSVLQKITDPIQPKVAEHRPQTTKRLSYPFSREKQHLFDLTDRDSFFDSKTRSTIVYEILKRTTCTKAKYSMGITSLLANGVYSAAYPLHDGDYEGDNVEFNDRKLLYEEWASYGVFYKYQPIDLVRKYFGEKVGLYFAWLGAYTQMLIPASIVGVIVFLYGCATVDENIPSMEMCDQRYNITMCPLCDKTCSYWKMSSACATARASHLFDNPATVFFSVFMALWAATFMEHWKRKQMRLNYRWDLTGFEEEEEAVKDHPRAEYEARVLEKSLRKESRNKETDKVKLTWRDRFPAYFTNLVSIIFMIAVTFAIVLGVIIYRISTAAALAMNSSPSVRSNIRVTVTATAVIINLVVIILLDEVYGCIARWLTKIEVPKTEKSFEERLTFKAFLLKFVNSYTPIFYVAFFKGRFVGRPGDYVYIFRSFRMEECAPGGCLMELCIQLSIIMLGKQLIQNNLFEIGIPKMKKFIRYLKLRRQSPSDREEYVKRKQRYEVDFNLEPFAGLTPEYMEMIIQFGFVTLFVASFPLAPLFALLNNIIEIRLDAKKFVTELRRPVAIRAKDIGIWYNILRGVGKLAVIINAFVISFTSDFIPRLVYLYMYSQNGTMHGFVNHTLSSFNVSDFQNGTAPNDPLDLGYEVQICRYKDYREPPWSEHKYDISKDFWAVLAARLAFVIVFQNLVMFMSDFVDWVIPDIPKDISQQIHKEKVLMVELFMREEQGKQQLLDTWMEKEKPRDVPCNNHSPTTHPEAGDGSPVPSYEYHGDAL
MPTP inh = inhibitors of mitochondrial permeability transition pore | isolated mouse mitochondria, Ca2+ swelling absorbance, 30 min | inhibition, % at 10 µM | actives 1.4% (n = 360,000) | AID 602449;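 active = inhibition of 50% or more, scaled per plate between neutral and stimulator controls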
ANO1 activ = activates or potentiates the mouse TMEM16A chloride channel; Q8BHY3; HEK293 TMEM16A/YFP-H148Q/I152L, iodide quench fluorescence; stronger effect = lower value; B-score at 10 µM; actives 0.3% (n = 340,000);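 active = fluorescence-ratio B-score plate-corrected deviation score at least 3 library SD below zero, with starting fluorescence score within 5 deviations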;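 also: channel opened by trigger with iodide after compound preincubation; score built on the fluorescence ratio of max minus min over baseline; more negative score means more quench and so TMEM16A activation or potentiation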
GRIN3A LBD mod = modulates the human NR3A ligand-binding domain; NR3A LBD differential scanning fluorimetry, Tm shift; 0% = protein alone, 100% = glycine-bound protein; Tm shift relative to glycine control, % at 25 µM; actives 2.5% (n = 340,000);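 active = melting temperature shift of at least 10% of the positive control shift, at one fixed dose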
CRFR2-BP antag = blocks CRF-induced signaling of the CRF-BP/CRF-R2 complex. inhibition, % at 11.8 µM. HEK293 CRF-R2/CRF-BP, CRF-induced calcium fluorescence. actives 0.59% (n = 350,000);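 active = inhibition of the ligand-induced calcium signal above about 50% at the single tested concentration, limit read from the data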
CRFR2-BP ag = CRF-BP/CRF-R2 complex agonism. AID 588473. HEK293 CRF-R2/CRF-BP, calcium dye fluorescence (FLIPR); percent of saturating CRF peptide response. actives 0.46% (n = 350,000). activation, % at 13.2 µM;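 active = activation of at least 50%, plus an integration ratio under a set limit after plate pattern correction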
Each line names hits and unclear results; the compound was inactive in the other large screens.

C=C(C(=O)c1ccccc1)C(NC(C)(C)C)c1ccccc1 (stereo not drawn)	none (no result: ANO1 block)
NNC(=O)c1ccc(-c2cccc([N+](=O)[O-])c2)o1	none
CC(C)NC(=S)Nc1ccc2cn[nH]c2c1	none
Nc1cc2c(cc1[N+](=O)[O-])-c1ccccc1C2=NO	GRIN3A LBD mod 23 (no result: ANO1 block)
Cc1cc(C(=O)N/N=C/c2ccc(OC(=O)c3ccccc3Br)cc2)n[nH]1	GRIN3A LBD mod 12
CCNc1ccc2noc3c2c1C(=O)c1ccccc1-3	CRFR2-BP ag 192
CCOC(=O)Cn1c(=NC(=O)c2nc3ccccc3s2)sc2cc(S(N)(=O)=O)ccc21	none
O=c1nc(/C=C/c2ccc(-c3ccc(F)cc3)o2)cc(C(F)(F)F)[nH]1	none (no result: MPTP inh, ANO1 activ, GRIN3A LBD mod, CRFR2-BP antag, CRFR2-BP ag)
C/C(=N\OC(=O)NC(C)C)c1sc(-c2ccccc2)nc1C	none
C[C@H](O)[C@@H]1C(=O)N2CCc3ccc(-c4ccccc4)cc3[C@@H]2C[C@@H]1N(C)C(=O)Nc1cc(Cl)cc(Cl)c1	none (no result: ANO1 block, ANO1 activ)
CC(Oc1ccc(Cl)cc1Cl)c1nc(-c2ccc(NC(=O)c3ccncc3)cc2)no1 (stereo not drawn)	ANO1 block 25, GRIN3A LBD mod 22.4
Cc1ccc(C)c(OCC(O)CN2CCc3ccccc3C2)c1C (stereo not drawn)	none
O=C(NCc1ccc(F)cc1F)[C@@H]1CCCN1C(=O)[C@@H]1CCCN1	none (no result: ANO1 block, ANO1 activ, GRIN3A LBD mod, CRFR2-BP antag, CRFR2-BP ag)
Cc1ccccc1NCC(=O)N/N=C/c1c[nH]c2ccccc12	GRIN3A LBD mod 24
O=C1c2cccc3c(N4CCCCC4)ccc(c23)C(=O)N1c1ccccc1O	CRFR2-BP ag 259
Cc1ccc(NC(=O)CSc2ccc(-c3ccc4c(c3)OCO4)nn2)cc1F	none
CNc1nc2c3ccccc3n(C(C)=O)c2s1	GRIN3A LBD mod 18.2
COc1ccc(/C=N/NC(=O)c2c(C)nnn2-c2nonc2N)cc1OC	GRIN3A LBD mod 19.4
CS(=O)(=O)c1ccc(Nc2nc(C(N)c3ccccc3)cs2)cc1 (stereo not drawn)	none (no result: ANO1 block, ANO1 activ, GRIN3A LBD mod, CRFR2-BP antag, CRFR2-BP ag)
NNC(=S)Nc1ccc(C(F)(F)F)cc1Cl	none
COc1ccccc1CCC(=O)OCC(=O)c1c(N)n(CC(C)C)c(=O)n(C)c1=O	none
Nc1nc(SCc2ccc(Br)cc2)c2ncn(C3OC(CO)C(O)C3O)c2n1 (stereo not drawn)	none (no result: ANO1 block)
O=C(/C=C/CCc1ccc2c(c1)OCO2)N1CCCCC1	none (no result: ANO1 block)
Brc1cccc(C2CC(c3ccccc3)n3nnnc3N2)c1 (stereo not drawn)	CRFR2-BP antag 55
O=c1[nH]c(/C(Cl)=C/c2cc(Cl)ccc2O)nc2cc(Cl)ccc12	GRIN3A LBD mod 39
NS(=O)(=O)c1cccc(NC(=O)CC23CC4CC(C2)CC(CC(=O)Nc2cccc(S(N)(=O)=O)c2)(C4)C3)c1	none
O=C(/C=C/c1ccccc1)c1cc(Br)ccc(=O)c1O	ANO1 block 100
O=C1NN(c2ccccc2)C(=O)/C1=C\c1ccc(-c2cc([N+](=O)[O-])ccc2O)o1	GRIN3A LBD mod 22.7 (no result: ANO1 block)
Cc1ccc(/C=N/NC(=O)c2cc(-c3ccc(C)o3)[nH]n2)cc1	GRIN3A LBD mod 34
CCn1cc(CN2CCCC(C(=O)Nc3cccc(-c4cc5ccccc5[nH]4)c3)C2)cn1 (stereo not drawn)	none
O=C1c2cccc3c(N4CCCCC4)ccc(c23)C(=O)N1c1ccc(O)cc1	CRFR2-BP ag 224
CC(C)(C)S(=O)(=O)N1Cc2ccc(CO)cc2[C@H]1CCO	none (no result: ANO1 block, ANO1 activ)
O=C(NCC(=O)N1CCN(Cc2ccccc2)CC1)c1cc(Cl)cc([N+](=O)[O-])c1	none (no result: ANO1 block)
CCOC(=O)c1c(C)[nH]c(C)c1C(=O)COC(=O)/C=C/c1ccc(Cl)cc1	CRFR2-BP antag 129
CCOC(=O)C1=NN(C(C)=O)C2(CC(=O)N(c3cc(C)cc(C)c3)C2=O)C1 (stereo not drawn)	GRIN3A LBD mod 13
Cc1nc(Nc2ccccc2)sc1C(=O)c1ccc(F)cc1	none
Cc1onc(-c2ccccc2Cl)c1C(=O)Nc1cccc2cccnc12	ANO1 block 100
Oc1ccccc1Nc1nc(NCc2ccccc2)c2ccccc2n1	ANO1 block 100
Cc1cccc(N2C(=O)N3[C@H]4c5ccccc5OC[C@@H]4[C@@H](c4ccccc4)[C@@]3(C)C2=O)c1	none (no result: ANO1 block)
COc1ccc2[nH]c(=O)c(CN(C3CCCCC3)C(c3nnnn3Cc3ccco3)C(C)C)cc2c1 (stereo not drawn)	ANO1 block 100
Cc1ccc(S(=O)(=O)n2ccc3c(OCCOCCSCC(NC(=O)OC(C)(C)C)C(=O)O)cccc32)cc1 (stereo not drawn)	none
N#C/C(=C/c1ccc(-c2ccc([N+](=O)[O-])cc2)o1)c1nnc(N2CCOCC2)n1-c1ccccc1	CRFR2-BP ag 176 (no result: ANO1 block)
Cc1ccc(OCC(=O)N/N=C/c2c[nH]c3ccccc23)c([N+](=O)[O-])c1	GRIN3A LBD mod 24
Cc1[nH]c2ccccc2c1C(=O)C(=O)N1CCOCC1	none
O=C(NC1CCC1)C1CCC(=O)N(Cc2cccc(F)c2)C1 (stereo not drawn)	ANO1 activ -6.2
O=S(=O)(NC(=S)NC1CCCCC1)c1ccc(Br)cc1	CRFR2-BP antag 56.3
NC(=O)N/N=C\c1cc(Br)ccc1O	none
CCCCCCn1c(=O)n2n(c1=O)C[C@]1(OC(=O)NC3CC3)CN(S(=O)(=O)c3ccc(C)cc3)C[C@]1(O)C2	none (no result: ANO1 block, ANO1 activ, GRIN3A LBD mod)
CCOc1cccc(SCc2noc(C(=O)NCC3CCCO3)c2C(=O)O)c1 (stereo not drawn)	GRIN3A LBD mod 17
Cc1ccc(S(=O)(=O)N2CCCCC2CCNC(=O)C(=O)NCCc2ccco2)cc1 (stereo not drawn)	none
CC(C)OC(=O)CC1C(=O)NCCN1C(=S)NC(=O)c1ccc(F)cc1 (stereo not drawn)	none
COc1ccc(CCN=C(C)c2cc(C)c(C)cc2O)cc1OC	GRIN3A LBD mod 14.8
Cc1ccc(/C=N/NC(=O)c2ccc(NC(=O)c3ccc(Cl)cc3)cc2)o1	none
Cc1ccc(Nc2ccc(C(=O)NCCc3ccccc3)cn2)cc1	GRIN3A LBD mod 24
CN(Cc1ccccc1)C(=O)c1ccc(NC(=O)Cc2ccc(NC(=O)C3CCN(C(=O)CCc4ccccc4)CC3)cc2)cc1	GRIN3A LBD mod 13 (no result: ANO1 block, ANO1 activ)
CC1=CC(=O)c2c(O)ccc(O)c2C1=O	ANO1 block 100 (no result: MPTP inh, ANO1 activ, GRIN3A LBD mod, CRFR2-BP antag, CRFR2-BP ag)
CCCCN1C(=O)C(CC(=O)NCCc2ccccn2)CC(C(=O)N(C(C)C)C(C)C)=C1C (stereo not drawn)	none (no result: ANO1 block, ANO1 activ, GRIN3A LBD mod)
COc1ccc(-c2cc(=O)c3c(OC)c(OC)c(OC)c(OC)c3o2)cc1OC	none
